# Experimental data from PubChem BioAssay AID1224852 (National Center for Advancing Translational Sciences (NCATS), 2016).
# Results filed as inconclusive are left out. Activity calls are given as the source filed them. Calls come from the whole dose curve; as a rule, active = well fitted curve in the direction sought with a large enough effect (not every such curve was filed as active); inconclusive = small, poorly fitted or top-dose-only effect, or effect the other way, or another doubt; inactive = no such curve, though single readings can be large or run the other way.
# Test: Cell viability assay for measurement of the protective activity of small molecules against cell death caused by Zika virus infection in human neural progenitor cells (hNPCs)
# Conditions: hNPC ZIKV-induced death protection, ATP luminescence, 72 h; series mostly up to 46.1 µM
# Excerpt: National Center for Advancing Translational Sciences [NCATS] Johns Hopkins University School of Medicine Florida State University Assay Overview: Zika virus infection causes cell death in certain cell types including human neural progenitor cells (hNPCs), astrocytes, and astrocytoma cell line (SNB-19). This cell viability assay measures the ATP content (level) in human neural progenitor cells (hNPCs) using a luminescence readout that is proportional to viable cell numbers. Decrease in the luminescence signal after Zika virus infection indicates the cell death caused by Zika virus. Small molecule inhibitors […] the decreased luminescence signal after Zika virus infection, indicating the protective effect of that small molecule on the cell death caused by Zika virus infection. This observed protective effect of small molecules against Zika virus induced cell death may result from inhibition of virus replication or cellular response to the virus infection.
# Assay Protocol Summary: The medium for hNPCs consists of DMEM/F12, N2 supplement (ThermoFisher, Cat.# 17502048), NEAA (ThermoFisher, Cat. # 11140050), 2 ug/ml heparin, 2 uM cyclopamine, and B27 (ThermoFisher, Cat. # 17504044). The ATP content assay kit (PerkinElmer, Cat.# 6016731) was used to determine cell viability. The reagent was reconstituted and prepared as described by the manufacturer. Cells were seeded in 384- or 1536-well assay plates and cultured at 37 C with 5% CO2 for 16 to 20 hours. The typical cell seeding density in the 1536-well plate assay is 350 cells/well in 3 ul medium for hNPCs in the tissue cultured treated/PDL coated plates. Compounds were added to cells and incubated for one hour before addition of ZIKV solution to cells (2 FFU/cell). After incubation at 37 C with 5% CO2 for 72 hours, the reagent mixture of the ATP content assay kit was added to each well, followed by incubation at room temperature for 10 minutes. The luminescence intensity of the assay plates was measured using a ViewLux plate reader (PerkinElmer). […] The percentage inhibitions of the decreased cell viability by small molecule inhibitors were then calculated.
row,SMILES,outcome
1,CC(C)[N+](C)(CCC(C(N)=O)(c1ccccc1)c1ccccc1)C(C)C,inactive
2,CN1CC[C@@]2(C)c3cc(OC(=O)Nc4ccccc4)ccc3N(C)[C@@H]12,inactive
3,S=C(SSC(=S)N1CCCCC1)N1CCCCC1,inactive
4,O=c1c2ccccc2[se]n1-c1ccccc1,inactive
5,COC1(CS(=O)c2ccccc2)CCN(CCc2c[nH]c3ccc(F)cc23)CC1 (stereo not drawn),inactive
6,Oc1ccc([C@H]2CNCc3c2ccc(O)c3O)cc1O,inactive
7,O=C1C=CC[C@@H]2[C@H]3CCCN4CCC[C@@H](CN12)[C@@H]34,inactive
8,CN1CC(=O)N2C(Cc3c([nH]c4ccccc34)[C@H]2c2ccc3c(c2)OCO3)C1=O (stereo partly drawn),inactive
9,CC(=C(CCOC(=O)C(C)C)SSC(CCOC(=O)C(C)C)=C(C)N(C=O)Cc1cnc(C)nc1N)N(C=O)Cc1cnc(C)nc1N,inactive
10,CC(C)N[C@@H]1CCn2c(=O)[nH]c3cccc(c32)[C@@H]1O,inactive
11,Cc1ccc([N+](=O)[O-])[c]2c1[O][Hg]2,inactive
12,O=S(=O)(CC1CS1)c1ccc(Oc2ccccc2)cc1 (stereo not drawn),inactive
13,O=C(Nc1ccc(Br)cc1)c1cc(Br)cc(Br)c1O,inactive
14,COP(=S)(OC)SCN1C(=O)c2ccccc2C1=O,inactive
15,COc1cccc2c1C(=O)c1c(O)c3c(c(O)c1C2=O)C[C@@](O)(C(=O)CO)CC3OC1CC(N2CCOC(OC)C2)C(O)C(C)O1 (stereo partly drawn),inactive
16,CC[n+]1c(-c2ccccc2)c2cc(N)ccc2c2ccc(N)cc21,inactive
17,CC(C)[C@H]1C(=O)N[C@H](CO)Cc2c[nH]c3cccc(c23)N1C,inactive
18,CC(O)CN1CCN(CC(=O)[O-])CCN(CC(=O)[O-])CCN(CC(=O)[O-])CC1.[Gd+3] (stereo not drawn),inactive
